The record followed here is PubChem BioAssay (NCATS).

Structures are written as SMILES. Records with an inconclusive call do not appear. A call without a number means that no potency is given here. Calls of active or inactive are those of the source. Calls come from the whole dose curve; as a rule, active = well fitted inhibition curve with a large enough effect; inconclusive = small, poorly fitted or top-dose-only effect; inactive = flat fitted curve, though single readings scatter.

The nature of this test: qHTS of Trypanosoma Brucei Inhibitors: LOPAC Validation (AID 624147). The conditions noted are these: purified enzyme assay, luminescence, 45 min; series mostly up to 57.5 µM. From the text:
Members of the Trypanosomatidae family of parasitic protozoans cause a spectrum of diseases throughout the tropical and subtropical world. Sleeping sickness, caused by two subspecies of Trypanosoma brucei, is endemic to areas of sub-Saharan Africa, while Chagas' disease, a manifestation of Trypanosoma cruzi infection, is prevalent throughout Central and South America. In addition, many species of Leishmania are responsible for a range of cutaneous and visceral diseases, causing ulcers, destructive lesions and kalaazar, a lethal infection of the viscera. These diseases cause severe public health and economic burdens on populations that are often already caught in a tragic cycle of poverty, poor nutrition and disease. Collectively, parasites of the trypanosomatid family infect 30 million people worldwide (~500 million live in endemic areas), and account for ~130K deaths annually. Existing treatments have developed little in the past 50 years, and suffer from toxicity, poor efficacy and resistance; the goal of this project is to develop lead drugs that will be suitable for entry into pre-clinical trials.
Glycolysis in axenically cultured T. cruzi, representing the intracellular pathogenic stage, is also essential for these parasites. {Engel, 1987} This project aims to discover and optimize selective inhibitors of the glycolytic enzyme pyruvate kinase (PYK) from Trypanosoma brucei, the parasite that causes sleeping sickness. […] Trypanosomatid PYKs show significant differences from their human counterparts including only 47-50% sequence identity and different allosteric and activation properties.{Callens, 1992} To this end, a qHTS was done against the MLSMR to discover inhibitors.
NIH Molecular Libraries Probe Production Network [MLPCN]
NIH Chemical Genomics Center [NCGC]
PI Name: Malcolm Walkinshaw, University of Edinburgh
2 uL of TbPYK/substrate buffer (columns 1-3, 5-48) are dispensed into Greiner white solid bottom 1536-well assay plates; column 4 receives only TEA buffer as 0x TbPYK controls. Compounds are then transferred via Kalypsys pin tool equipped with 1536-pin array (10 nL slotted pins, V&P Scientific, San Diego, CA). Following addition of compound, 2 uL of ADP (130 uM final concentration, all columns) is added to initiate the reaction. The plates are then incubated at room temperature for 45 minutes. Kinase-Glo Plus reagent is added (3 uL) and plates incubated for 10 minutes, before being transferred to a ViewLux high-throughput CCD imager (PerkinElmer) wherein single end-point measurements of luminescence are acquired using a clear filter. All reagents are diluted in an assay buffer consisting of 50 mM TEA (pH 7.2), 100 mM KCl, 10 mM MgCl2, 0.05% BSA and 0.01% Tween-20.
All screening operations will be performed on a fully integrated robotic system (Kalypsys, San Diego, CA) containing one RX-130 and two RX-90 anthropomorphic robotic arms (Staeubli, Duncan, SC). Library plates will be screened starting from the lowest and proceeding to the highest concentration. Vehicle-only plates, with DMSO being pin-transferred to columns 5-48, will be inserted uniformly at the beginning and the end of each library in order to monitor and record any shifts in the background, which can be affected by reagent dispensers or loss in enzyme activity over time. Screening data will be corrected, normalized, and concentration-effect relationships will be derived by using publicly-available curve fitting algorithms developed in-house (http://ncgc.nih.gov/pub/openhts).
Regarding `Cn1cc(C(F)(F)F)nc1-c1ccc(OCC(O)CNCCOc2ccc(O)c(C(N)=O)c2)cc1` (stereo not given), the Potency entry is “inactive”.

As to `CNC(=O)c1cc2c(cn1)[nH]c1ccccc12`, the Potency result was “inactive”. As to `O=c1[nH]c2ccccc2c2ccccc12`, the Potency entry was “inactive”. The same measure for `O=c1oc(Cl)c(Cl)c2ccccc12`: “inactive”.

Turning to `C#CCn1c(=O)c2c(ncn2C)n(C)c1=O`, the Potency result was “inactive”. As for `CNCCc1cnc(CCC(c2ccccc2)c2ccccc2)[nH]1`, the Potency result is “inactive”. The same measure for `Oc1ccc(/C=C/c2ccc(/C=C/c3ccc(O)cc3)c(Br)c2)cc1`: “inactive”; for `CN1C2CCC1CC(OC(c1ccccc1)c1ccccc1)C2` (stereo not given): “inactive”; for `CN[C@H](CC(=O)O)C(=O)O`: “inactive”.

Consider `NCCS(=O)O`, for which the Potency result is “inactive”. In the case of `O=C(O)[C@H]1NCCC[C@H]1C(=O)O`, the Potency entry is “inactive”. Take `O=C(O)/C=C/c1cnc[nH]1`: the Potency result is “inactive”.

As for `CC1CCN=C(N)S1` (stereo not given), the Potency result was “inactive”. For the compound `O=c1cc(-c2ccccc2)[nH]c2nc(Cl)ccc12`, the Potency result was “inactive”. With `COc1ccc(CCN(C)CCc2ccc(OC)c(OC)c2)cc1OC`, the Potency result is “inactive”. With `CCCCCCC/C=C\CCCCCCCCC(=O)O`, the Potency result was “inactive”.

Regarding `C=C1C[C@@]23CC[C@H]4[C@@](C)(CCC[C@@]4(C)C(=O)OC4OC(CO)C(O)C(O)C4O)[C@@H]2CC[C@]1(OC1OC(CO)C(O)C(O)C1OC1OC(CO)C(O)C(O)C1O)C3` (stereo not given in full), the Potency result is “inactive”.

As to `CCN(CC)CCOC(=O)c1cc(Cl)c(N)cc1OC`, the Potency entry is “inactive”.

With `Cc1nc(N=Nc2ccc(C(=O)O)cc2)c(COP(=O)(O)O)c(C=O)c1O`, the Potency entry was “inactive”. `O=C(O)C1CN(CCCP(=O)(O)O)CCN1` (stereo not given): the Potency entry was “inactive”.

As to `CC(=O)NCCc1c[nH]c2ccc(O)cc12`, the Potency entry was “inactive”.

Regarding `Nc1ncnc2c1ncn2C1CCCC1`, the Potency entry is “inactive”.

Regarding `Cc1cc(Cn2cnc3c2C[C@@H](C(=O)O)N(C(=O)C(c2ccccc2)c2ccccc2)C3)ccc1N`, the Potency entry is “inactive”. Regarding `O=c1cc(-c2ccccc2F)[nH]c2cc3c(cc12)OCO3`, the Potency result is “inactive”. Next, `C[C@@H](NCCc1ccc(O)cc1)[C@@H](O)c1ccc(O)cc1`: “inactive”; `N[C@@H](CS(=O)O)C(=O)O`: “inactive”; `CC(=O)[C@H]1CCC2C3CC=C4C[C@@H](OS(=O)(=O)O)CC[C@]4(C)C3CC[C@@]21C` (stereo not given in full): “inactive”. As to `Cc1ccc([N+](=O)[O-])cc1S(=O)(=O)N(C)C`, the Potency entry was “inactive”. The same measure for `CN1CCN(c2nc3cc(C(F)(F)F)ccc3n3cccc23)CC1`: “inactive”. As to `C/C(=C\c1ccc(C(=O)O)cc1)c1ccc2c(c1)C(C)(C)CCC2(C)C`, the Potency entry is “inactive”.

As for `Brc1c(Br)c(Br)c2[nH]cnc2c1Br`, the Potency entry is “inactive”. Next, `CN(C)CCCc1cc(C(=O)Nc2ccc(-c3ccncc3)cc2)ccc1O`: “inactive”; `CC(C)C[C@H](NC(=O)[C@H](O)[C@H](N)Cc1ccccc1)C(=O)O`: “inactive”; `Nc1ccc2c3c(cccc13)C(=O)NC2=O`: “inactive”.

Turning to `Cc1nc2n(c(=O)c1CCN1CCC(c3noc4cc(F)ccc34)CC1)CCCC2O` (stereo not given), the Potency result was “inactive”. For `C=CCN1CCc2c(cc(O)c(O)c2Cl)C(c2ccccc2)C1` (stereo not given), the Potency result is “inactive”. For the compound `CC#CCOC(=O)c1c(C)nc2sc3c(c2c1N)CCC(O)C3` (stereo not given), the Potency result is “inactive”. With `O=C1C2C=CC=CC2=NC(=S)N1CCN1CCC(=C(c2ccc(F)cc2)c2ccc(F)cc2)CC1` (stereo not given), the Potency result is “inactive”.

Take `O=C(O)C1=CCCNC1`: the Potency result was “inactive”. For `COc1ccc(-c2cc3ncc(C)n3c(Nc3ncccc3C(N)=O)n2)cc1OC`, the Potency result is “inactive”.
